# Source: PubChem
# Only some compounds are listed: those with a hit (about 7.8% of all), similar ones and a draw of the others.
# HCMV antiviral = blocks human cytomegalovirus replication; HFF cells, HCMV-luciferase reporter, 72 h; active compounds read low; activity change, negative = inhibition, % at 57.5 µM; hit rate 4.5% among 410,000; in the data active = activity change below about -60%; inconclusive = no clear call, values can overlap the other calls; inactive = above about -39%
#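 HFF cells seeded 16 h at 37C, treated with compounds, infected with luciferase-reporter HCMV at MOI 1 PFU/cell; luciferase read at 72 h post infection, normalized to buffer-only and Salinomycin controls.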
# VACV Venus inh = inhibitors of vaccinia virus (Venus reporter); Vaccinia virus Venus reporter expression, fluorescence; Potency, µM (doses to about 36.5 µM), without a hit: at the highest dose activity change, negative = inhibition, hits mostly inhibitors; hit rate 0.46% among 330,000; AID 720580; calls by dose curve; tested in A549 cells; also: potency is read from the fitted curve at half-maximal effect; nearly all actives have a fitted effect of over 30% in size
# LASV entry inh = Lassa virus entry inhibition | Lassa virus pseudotype entry inhibition, cell reporter | Potency, µM (doses to about 37.9 µM), for inactives: at the top dose activity change, negative = inhibition, usual class: inhibitors | hit rate 1.2% among 300,000 | AID 540256; calls by dose curve; tested in HEK293 cells; also: potency is read from the fitted curve at half-maximal effect; nearly all actives have a fitted effect of over 50% in size
# Vaccinia mCherry = vaccinia inhibition (mCherry reporter). Vaccinia virus mCherry reporter infection, fluorescence. Potency, µM (highest dose often 36.5 µM), without a hit: at the top dose activity change, negative = inhibition, usual class: inhibitors. hit rate 0.63% among 310,000; calls by dose curve; tested in A549 cells; also: potency is read from the fitted curve at half-maximal effect; nearly all actives have a fitted effect of over 35% in size
# MARV entry inh = inhibitors of Marburg virus binding or cell entry. Marburg virus pseudotyped entry inhibition, cell reporter. Potency, µM (titrated, usually from 37.8 µM), for inactives: at the highest dose activity change, negative = inhibition, actives largely listed as inhibitors. hit rate 1.8% among 300,000. AID 540276; calls by dose curve; tested in HEK293 cells; also: potency is read from the fitted curve at half-maximal effect
# HCV inh = HCV inhibition; Huh7.5.1 HCVcc-Cre infection, luciferase reporter, 44 h; Potency, µM (doses to about 41.8 µM), for the others: at the top dose activity change, negative = inhibition, most hits filed as inhibitors; hit rate 3.4% among 340,000; AID 651820; active = well fitted inhibition curve with a large enough effect; inconclusive = small, poorly fitted or top-dose-only effect, or another doubt; inactive = no such curve, though single readings can be large or run the other way; also: potency is read from the fitted curve at half-maximal effect
#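 HCVcc-Cre virus at an moi near 0.5 was added right after compound to cells cultured 4 h from seeding (1,000 cells/well). Luciferase activity was determined 44 h later, 15 min after substrate addition at RT.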
# The depositor's hits bear a star; i = inactive; ? = inconclusive; . = not tested or not shown; + = active, no number; ! = a repeat was not active; [ ] = dose if it differs, or a comment. % is scaled to controls: 0 for no effect and ±100 for the full control effect.
SMILES,HCMV antiviral,VACV Venus inh,LASV entry inh,Vaccinia mCherry,MARV entry inh,HCV inh
CC(=O)NC(Cc1ccc(Cl)cc1)C(=O)NCC(N)C(=O)c1ccccc1 (stereo not drawn),.,-11%,.,-25%,.,.
C=CCn1c(SCC(=O)Nc2cc3oc4ccccc4c3cc2OC)nnc1-c1cnccn1,-4,.,0%,.,?,13µM*
O=C(Nc1cccc(-c2nnc(-c3ccco3)o2)c1)c1ccccc1,-2,-15%,-26%[46.1 µM],i,?,-27%
CC(=O)c1ccc(OCC(O)CN2CCN(S(=O)(=O)c3c(C)c(C)cc(C)c3C)CC2)cc1 (stereo not drawn),-72*,-25%,?,-14%,?,13µM*
CN1CCN(C2Cc3ccc(F)cc3Sc3cc(F)c(Cl)cc32)CC1 (stereo not drawn),-95*,?,?,?,?,?
NC(=O)c1sc2nc(-c3cccnc3)ccc2c1N,36,-22%,18%[46.1 µM],?,?,13%
Oc1ccc(C[C@@H]2CNCCN2CC2(c3ccccc3)CC2)cc1,30,-26%,.,-25%,.,?
O=[N+]([O-])c1ccc(NC2CCCC2)cc1,7,-18%,19%,-1%,12%,-9%
CCOC(=O)N1CCC(N(C(=O)Nc2ccc(Cl)c(Cl)c2)C(C)CC)CC1 (stereo not drawn),?,-27%,?,-8%,?,10µM*!
COc1ccc(/C=N/N2CCN(Cc3ccccc3)CC2)cc1,3,.,.,.,.,-16%
CCn1cnc2c(Nc3cccc(Cl)c3)nc(N[C@@H]3CCCC[C@H]3N)nc21,.,.,.,.,6.3µM*,.
O=C(c1[nH]c2ccccc2c1Sc1ccc(Cl)cc1)N1CCCCC1,31,-12%,26%[46.1 µM],-4%,-1%[46.1 µM],.
O=C(N/N=C/c1cc([N+](=O)[O-])ccc1O)c1cccc2ccccc12,-112*,.,.,.,.,.
CCN(C(=O)CCN1C(=O)/C(=C/c2ccccc2)SC1=S)C1CCS(=O)(=O)C1 (stereo not drawn),-113*,?,?,?,?,?
COc1cc(Cl)cc(/C=N\NC(=O)c2ccc3c(c2)OCO3)c1O,-60*,?,.,?,.,.
CC(=O)c1ccc(NC(=O)Nc2ccc(NS(=O)(=O)c3ccc(C)cc3)cc2)cc1,-22,?,-18%,?,-25%,11µM*
COc1ccc(N2CCN(C(=O)COC(=O)CC(NC(N)=O)c3ccc(Cl)cc3)CC2)cc1 (stereo not drawn),-62*,-18%,.,-14%,.,.
CS(=O)(=O)N1CCN=C1SCc1ccc([N+](=O)[O-])cc1,-65*,4%,3%,i,?,7%
O=C(Nc1ccc(S(=O)(=O)Nc2cnc3ccccc3n2)cc1)c1ccc(F)cc1,-10,-2%,-10%,i,-13%[46.1 µM],-21%
Clc1cccc(C[n+]2cc(-c3ccccc3)n3c2CCC3)c1,-70*,-29%,3%,0%,?,8%
CCOC(=O)Cc1csc(NC(=O)Nc2ccc(OC(F)(F)F)cc2)n1,30,-26%,?,-25%,?,10µM*
CCOc1ccc(S(=O)(=O)N2CCN(C(=O)c3ccc(-n4cncn4)c([N+](=O)[O-])c3)CC2)cc1,-4,-24%,-17%,-13%,-4%,11µM*
COc1cc(OC)c(C(=O)O/N=C(\N)c2ccc(C)cc2)cc1OC,20,-22%,?,i,7.9µM*,11µM*
Cc1ccc(OCC(=O)N2CCC(C)CC2)c([N+](=O)[O-])n1,46,0%,-3%,-10%,17%,6%
Cc1ccc(-c2nc3ccccc3o2)cc1NC(=O)c1ccc2c(c1)OCO2,66,.,29%,.,25%,-13%
SMILES,HCMV antiviral,VACV Venus inh,LASV entry inh,Vaccinia mCherry,MARV entry inh,HCV inh
O=C(Nc1nnc([C@H]2C[C@H](O)[C@@H](CO)O2)s1)c1ccc(Oc2ccccc2)cc1,34,0%,.,18%,.,.
Cc1ccc(NS(=O)(=O)c2cc(Br)cc3c2N(C(=O)C2CC2)CC3)cc1C,-75*,?,?,?,.,.
C[C@H](NC(=O)c1ccco1)C(=O)Nc1nc(-c2ccccn2)cs1,-25,-13%,-12%[46.1 µM],-12%,-7%,-13%
CCOc1ccc(OCCOCCn2c(-c3ccc(Cl)cc3)nc3ccccc3c2=O)cc1,5,-11%,0%[46.1 µM],-9%,27%[46.1 µM],.
COc1ccc(/C(N)=N/OC(=O)C2CCC(=O)N2S(=O)(=O)c2ccc(C)cc2)cc1OC (stereo not drawn),-87*,-18%,-2%,i,8%,-17%
CCOC(=O)c1c(C)c(-c2ccccc2)n(CC(=O)NCCc2cccc(C)c2)c1C,-3,-4%,.,-5%,?,.
Cc1cccn2cc(COc3cccc([N+](=O)[O-])c3)nc12,-33,-12%,0%[46.1 µM],-8%,2%[46.1 µM],-6%
Cc1nc2ccccc2n1CC(O)COc1ccccc1Cl (stereo not drawn),-74*,.,.,.,.,?
CCOC(=O)CC1(NC(=O)c2cc(COc3cccc(OC)c3)on2)CCCCC1,-35,.,.,.,.,10µM*
CCCCNc1sc(S(=O)(=O)CCC)nc1S(=O)(=O)c1ccc(C)cc1,-10,-11%,-8%[46.1 µM],-17%,?,.
CCCC[C@H]1CN2[C@@H](CC[C@@H](C)[C@@H]2c2ccc(Br)cc2)C(=O)O1,.,.,.,.,2%[14.2 µM],.
COc1ccc(CNC(=O)C(C)Sc2nc(-c3ccccc3)cc(C(F)(F)F)n2)cc1 (stereo not drawn),?,-9%,-12%[46.1 µM],0%,7%[46.1 µM],.
Cc1cccc(OCC(=O)Nc2ccncc2)c1C,-84*,-21%,?,-30%,?,?
C=CCn1cc(-c2ccc(Cl)cc2)cc(C#N)c1=O,-37,-12%,-5%,.,-9%,14%
O=C(CCl)N(c1ccccc1)c1ccccc1,-98*,-8%,?,i,?,8.9µM*
COc1cc2nc(N(CCCN(C)C)C(=O)c3ccc(S(=O)(=O)N(C)C4CCCCC4)cc3)sc2cc1OC,-8,-26%,?,-13%,?,-12%
Cc1ccc(N=Nc2cc(C)ccc2O)c(C)c1,-7,.,.,.,.,7%
COc1ccc(N(C(=O)c2snc(C(N)=O)c2N)C(C(=O)NC2CCCC2)c2ccc(F)cc2)c(OC)c1 (stereo not drawn),42,5%,-25%[46.1 µM],i,?,11µM*
CN(C)c1cccc(C(=O)N/N=C/c2ccccc2F)c1,111,-5%,10µM*,i,?,19%
Oc1cccc2ccc(/C=C/c3c(F)cccc3Cl)nc12,45,-7%,18µM*,?,?,11µM*
CN(C)Cc1c(C(=O)N/N=C/c2cccc(OCc3c(F)cccc3Cl)c2)nnn1-c1nonc1N,-86*,.,.,.,.,?
Cc1cc(OCC(=O)N(Cc2ccc(N(C)C)cc2)CC2CCCO2)ccc1Cl (stereo not drawn),-20,-13%,?,-4%,5%[46.1 µM],.
Oc1ccc(Br)cc1C1C=C(c2ccc3c(c2)OCO3)NC(c2ccc(Br)cc2)N1 (stereo not drawn),.,-12%,.,30%,.,.
COCCCNC(=S)Nc1cc2oc3ccccc3c2cc1OC,4,?,-14%[46.1 µM],?,?,8.9µM*
Cc1c(C(C)C)c(=O)n(-c2ccc(S(=O)(=O)NCc3ccccc3)cc2)n1C,-85*,-12%,2µM*,-20%,?,0.89µM*
COc1ccc(N(CC(=O)Nc2ccccc2C)S(=O)(=O)c2ccccc2[N+](=O)[O-])c(OC)c1,-28,-3%,?,-7%,-24%[46.1 µM],-22%
Cc1cccc(OCC(=O)Nc2ccc(N3CCN(C(=O)c4ccco4)CC3)cc2)c1C,-10,-17%,-11%[46.1 µM],i,?,-22%
